Measurements from PubChem BioAssay (NCI).
Compounds without any hit were thinned out: in the full panel of roughly 83,000, 20% have a hit.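 Activity criterion: percent growth below 10, measured after cells in 96-well plates were exposed to a single compound concentration for 48 hours.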 A number with no mark means an inactive call. Active and inactive are the calls of the source.

Key:
Assay in all cases: NCI-60 one-dose screen, 48 h (100 = growth as untreated, 0 = no growth, -100 = all killed)
Conditions in all cases: 10 µM unless noted
HCT-15 colon = test system: HCT-15 colon
HT29 colon = test system: HT29 colon
SNB-75 CNS = test system: SNB-75 CNS
SNB-19 CNS = test system: SNB-19 CNS
U251 CNS = test system: U251 CNS
PC-3 prostate = test system: PC-3 prostate
SK-MEL-5 melanoma = test system: SK-MEL-5 melanoma
UACC-62 melanoma = test system: UACC-62 melanoma
LOX IMVI melanoma = test system: LOX IMVI melanoma
SK-MEL-28 melanoma = test system: SK-MEL-28 melanoma
SK-MEL-2 melanoma = test system: SK-MEL-2 melanoma
SN12C renal = test system: SN12C renal
UO-31 renal = test system: UO-31 renal
TK-10 renal = test system: TK-10 renal
ACHN renal = test system: ACHN renal
CAKI-1 renal = test system: CAKI-1 renal
MOLT-4 leukemia = test system: MOLT-4 leukemia
EKVX NSCLC = test system: EKVX NSCLC
A498 renal = test system: A498 renal
CCRF-CEM leukemia = test system: CCRF-CEM leukemia

Question: For `O=S(=O)(Nc1ccccc1Cl)c1ccc(-c2cnc(C3CC3)o2)cc1`, which growth (HCT-15 colon) is on record?
Answer: The growth was 24.4%.

Question: What about the growth (HT29 colon) of the same compound?
Answer: Its growth is 12.5%.

Question: And the growth (SNB-75 CNS)?
Answer: The growth was -13.4% (active).

Question: And the growth (SNB-19 CNS)?
Answer: The growth was 39.2%.

Question: What about the growth (U251 CNS) of the same compound?
Answer: The growth was 25%.

Question: What about the growth (PC-3 prostate) of the same compound?
Answer: Its growth is 19.6%.

Question: And the growth (SK-MEL-5 melanoma)?
Answer: The growth was 17.3%.

Question: And the growth (UACC-62 melanoma)?
Answer: Its growth is 40.2%.

Question: And the growth (LOX IMVI melanoma)?
Answer: Its growth is 44.5%.

Question: What about the growth (SK-MEL-28 melanoma) of the same compound?
Answer: Its growth is 59.3%.

Question: And the growth (SK-MEL-2 melanoma)?
Answer: The growth was 39%.

Question: And the growth (SN12C renal)?
Answer: Its growth is 48.3%.

Question: What about the growth (UO-31 renal) of the same compound?
Answer: Its growth is 49.8%.

Question: And the growth (TK-10 renal)?
Answer: The growth was 61.9%.

Question: What about the growth (ACHN renal) of the same compound?
Answer: The growth was 49.8%.

Question: And the growth (CAKI-1 renal)?
Answer: Its growth is 38.1%.

Question: What about the growth (MOLT-4 leukemia) of the same compound?
Answer: The growth was 40.9%.

Question: With `CN1CCC(OC2c3ccccc3CCc3ccccc32)CC1` as the compound, how does the growth (HCT-15 colon) read?
Answer: The growth was 98.8%.

Question: What about the growth (HT29 colon) of the same compound?
Answer: The growth was 90.1%.

Question: What about the growth (SNB-75 CNS) of the same compound?
Answer: Its growth is 65.7%.

Question: What about the growth (SNB-19 CNS) of the same compound?
Answer: The growth was 99.2%.

Question: What about the growth (U251 CNS) of the same compound?
Answer: The growth was 92.5%.

Question: What about the growth (PC-3 prostate) of the same compound?
Answer: Its growth is 78.3%.

Question: What about the growth (UACC-62 melanoma) of the same compound?
Answer: Its growth is 98.4%.

Question: What about the growth (LOX IMVI melanoma) of the same compound?
Answer: The growth was 91.1%.

Question: And the growth (SK-MEL-28 melanoma)?
Answer: The growth was 94.2%.

Question: What about the growth (SK-MEL-2 melanoma) of the same compound?
Answer: Its growth is 113%.

Question: And the growth (EKVX NSCLC)?
Answer: Its growth is 84.9%.

Question: What about the growth (SN12C renal) of the same compound?
Answer: The growth was 93.9%.

Question: What about the growth (UO-31 renal) of the same compound?
Answer: Its growth is 73.4%.

Question: And the growth (TK-10 renal)?
Answer: Its growth is 89%.

Question: What about the growth (ACHN renal) of the same compound?
Answer: The growth was 97.5%.

Question: And the growth (CAKI-1 renal)?
Answer: The growth was 75.4%.

Question: And the growth (A498 renal)?
Answer: The growth was 77.9%.

Question: What about the growth (MOLT-4 leukemia) of the same compound?
Answer: Its growth is 99.5%.

Question: Which results are given for `C[C@@H](Oc1cc(-c2cnn(C3CC4(CNC4)C3)c2)cnc1N)c1c(Cl)ccc(F)c1Cl`?
Answer: growth (HCT-15 colon): 35.4%; growth (HT29 colon): -11.9% (active); growth (SNB-75 CNS): 25.1%; growth (SNB-19 CNS): 96.7%; growth (U251 CNS): 61.8%; growth (PC-3 prostate): 24.7%; growth (UACC-62 melanoma): 53%; growth (LOX IMVI melanoma): 11.5%; growth (SK-MEL-28 melanoma): 58.9%; growth (SK-MEL-2 melanoma): 32.6%; growth (SN12C renal): 22.9%; growth (ACHN renal): 48.6%; growth (CAKI-1 renal): 65.7%; growth (A498 renal): 24%; growth (CCRF-CEM leukemia): 24%; growth (MOLT-4 leukemia): 0.522% (active)

Question: `CN1CCn2c(c(Sc3ccc(C(=O)NO)cc3)c3ccccc32)C1=O` was tested. Which growth (HCT-15 colon) did it give?
Answer: Its growth is 14.6%.

Question: And the growth (HT29 colon)?
Answer: The growth was 44.3%.

Question: What about the growth (SNB-75 CNS) of the same compound?
Answer: The growth was -17.2% (active).

Question: What about the growth (SNB-19 CNS) of the same compound?
Answer: Its growth is -26.4% (active).

Question: And the growth (U251 CNS)?
Answer: Its growth is -60.5% (active).

Question: What about the growth (PC-3 prostate) of the same compound?
Answer: Its growth is -35.2% (active).

Question: What about the growth (UACC-62 melanoma) of the same compound?
Answer: Its growth is -61.4% (active).

Question: What about the growth (LOX IMVI melanoma) of the same compound?
Answer: The growth was -44.2% (active).

Question: And the growth (SK-MEL-28 melanoma)?
Answer: The growth was -33.4% (active).

Question: What about the growth (SK-MEL-2 melanoma) of the same compound?
Answer: Its growth is -43.3% (active).

Question: And the growth (SN12C renal)?
Answer: The growth was -3% (active).

Question: What about the growth (UO-31 renal) of the same compound?
Answer: The growth was 59%.

Question: And the growth (ACHN renal)?
Answer: Its growth is 36.6%.

Question: What about the growth (CAKI-1 renal) of the same compound?
Answer: The growth was 50.5%.

Question: What about the growth (CCRF-CEM leukemia) of the same compound?
Answer: Its growth is -6.26% (active).

Question: And the growth (MOLT-4 leukemia)?
Answer: The growth was 1.98% (active).

Question: What does the source list for `COc1cccc(C2CC(=O)Nc3cc4c(cc32)OCO4)c1OC` (stereo unspecified)?
Answer: growth (HCT-15 colon): 89.4%; growth (HT29 colon): 90.6%; growth (SNB-75 CNS): 76.3%; growth (SNB-19 CNS): 101%; growth (U251 CNS): 85.6%; growth (PC-3 prostate): 94.2%; growth (UACC-62 melanoma): 96.1%; growth (LOX IMVI melanoma): 96.5%; growth (SK-MEL-28 melanoma): 111%; growth (SK-MEL-2 melanoma): 88.3%; growth (EKVX NSCLC): 110%; growth (SN12C renal): 103%; growth (UO-31 renal): 72.4%; growth (TK-10 renal): 87%; growth (ACHN renal): 91.8%; growth (CAKI-1 renal): 78.4%; growth (A498 renal): 77.6%; growth (CCRF-CEM leukemia): 82.1%; growth (MOLT-4 leukemia): 87.1%

Question: `Cc1ccc(S(=O)(=O)N2CCc3ccc(O)c4c3C2Cc2cc(Cl)ccc2-4)cc1` (stereo unspecified) was tested. Which growth (HCT-15 colon) did it give?
Answer: Its growth is 48.4%.

Question: What about the growth (HT29 colon) of the same compound?
Answer: The growth was 103%.

Question: And the growth (SNB-75 CNS)?
Answer: The growth was 48.7%.

Question: And the growth (SNB-19 CNS)?
Answer: The growth was 83.9%.

Question: What about the growth (U251 CNS) of the same compound?
Answer: Its growth is 30.2%.

Question: And the growth (PC-3 prostate)?
Answer: The growth was 65.7%.

Question: What about the growth (UACC-62 melanoma) of the same compound?
Answer: Its growth is 57%.

Question: What about the growth (LOX IMVI melanoma) of the same compound?
Answer: The growth was 68.9%.

Question: What about the growth (SK-MEL-28 melanoma) of the same compound?
Answer: The growth was 56.6%.

Question: And the growth (EKVX NSCLC)?
Answer: Its growth is 99.6%.

Question: What about the growth (SN12C renal) of the same compound?
Answer: The growth was 91.9%.

Question: What about the growth (UO-31 renal) of the same compound?
Answer: The growth was 48.8%.

Question: What about the growth (TK-10 renal) of the same compound?
Answer: Its growth is 69.1%.

Question: What about the growth (ACHN renal) of the same compound?
Answer: Its growth is 57.1%.

Question: And the growth (CAKI-1 renal)?
Answer: Its growth is 56.1%.

Question: And the growth (A498 renal)?
Answer: The growth was 47.5%.

Question: And the growth (CCRF-CEM leukemia)?
Answer: The growth was 94%.

Question: What about the growth (MOLT-4 leukemia) of the same compound?
Answer: The growth was 74.4%.

Question: What does the source list for `Cc1ccc(C(=O)Nc2ccccc2N)cc1`?
Answer: growth (HCT-15 colon): 88%; growth (HT29 colon): 79.4%; growth (SNB-75 CNS): 82.8%; growth (SNB-19 CNS): 81.9%; growth (U251 CNS): 74.8%; growth (PC-3 prostate): 70.9%; growth (UACC-62 melanoma): 52.1%; growth (LOX IMVI melanoma): 89.5%; growth (SK-MEL-2 melanoma): 57.5%; growth (SN12C renal): 64%; growth (UO-31 renal): 37.4%; growth (ACHN renal): 87.7%; growth (CAKI-1 renal): 93.7%; growth (A498 renal): 54.9%; growth (CCRF-CEM leukemia): 4.67% (active); growth (MOLT-4 leukemia): 30.9%

Question: Which growth (HCT-15 colon) does the source give for `COc1ccc(-c2csc3c2-n2cccc2C3=O)cc1O` here?
Answer: Its growth is 17.4%.

Question: What about the growth (HT29 colon) of the same compound?
Answer: Its growth is 23.9%.

Question: What about the growth (SNB-75 CNS) of the same compound?
Answer: The growth was 46.5%.

Question: What about the growth (SNB-19 CNS) of the same compound?
Answer: The growth was 41.4%.

Question: What about the growth (U251 CNS) of the same compound?
Answer: The growth was 4.86% (active).

Question: What about the growth (PC-3 prostate) of the same compound?
Answer: The growth was 17.2%.

Question: What about the growth (UACC-62 melanoma) of the same compound?
Answer: The growth was 29.4%.

Question: What about the growth (LOX IMVI melanoma) of the same compound?
Answer: Its growth is 22.5%.

Question: What about the growth (SK-MEL-28 melanoma) of the same compound?
Answer: The growth was 61.5%.

Question: What about the growth (SK-MEL-2 melanoma) of the same compound?
Answer: The growth was 26.9%.

Question: What about the growth (EKVX NSCLC) of the same compound?
Answer: Its growth is 56%.

Question: And the growth (SN12C renal)?
Answer: Its growth is 29.6%.

Question: And the growth (UO-31 renal)?
Answer: Its growth is 31.5%.

Question: What about the growth (TK-10 renal) of the same compound?
Answer: The growth was 51.3%.

Question: What about the growth (ACHN renal) of the same compound?
Answer: Its growth is 31.7%.

Question: What about the growth (CAKI-1 renal) of the same compound?
Answer: The growth was 43.1%.

Question: And the growth (CCRF-CEM leukemia)?
Answer: The growth was 0.363% (active).

Question: And the growth (MOLT-4 leukemia)?
Answer: The growth was -10.8% (active).

Question: What does the source list for `Cc1c(C)n(CC(O)CNC2CCCCC2C)c2ccccc12` (stereo unspecified)?
Answer: growth (HCT-15 colon): -16.2% (active); growth (HT29 colon): -49.6% (active); growth (SNB-75 CNS): -38.7% (active); growth (SNB-19 CNS): 62%; growth (U251 CNS): -52.1% (active); growth (PC-3 prostate): -24% (active); growth (UACC-62 melanoma): -84.7% (active); growth (LOX IMVI melanoma): -83.1% (active); growth (SK-MEL-28 melanoma): -85.2% (active); growth (SK-MEL-2 melanoma): -49.9% (active); growth (SN12C renal): -41.9% (active); growth (UO-31 renal): -87.5% (active); growth (TK-10 renal): -76.3% (active); growth (ACHN renal): -41.3% (active); growth (CAKI-1 renal): -38.7% (active); growth (A498 renal): 63.3%; growth (CCRF-CEM leukemia): -9.05% (active); growth (MOLT-4 leukemia): 4.33% (active)
